# Experimental data taken from PubChem BioAssay AID1347043 (National Center for Advancing Translational Sciences (NCATS), 2019).
# Screen size: about 76,000 compounds; about 1,900 (2.5%) were called active. Entries that show only a call come without a potency. Not shown: some 5% with an inconclusive outcome. Calls come from the whole dose curve; as a rule, active = well fitted inhibition curve with a large enough effect; inconclusive = small, poorly fitted or top-dose-only effect; inactive = flat fitted curve, though single readings scatter. The sample as a whole holds a higher share of actives than the screen did.
# Biological target: Luciferin 4-monooxygenase (Photinus pyralis) (UniProt P08659)
# Test: Firefly luciferase inhibition profiling of diverse chemical library using quantitative high-throughput screening; note: nearly all actives have a fitted effect of over 65% in size
# Conditions: purified P. pyralis luciferase, luminescence, biochemical; series mostly up to 115 µM
# How it was run: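 Inhibitors were tested against purified firefly luciferase in a biochemical, low-substrate format (both substrates at 10uM) and luminescence measured with a CCD imager.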
# Potency is the fitted concentration of half-maximal effect.
# Chain of Luciferin 4-monooxygenase (Photinus pyralis) (P08659 whole entry, looked up): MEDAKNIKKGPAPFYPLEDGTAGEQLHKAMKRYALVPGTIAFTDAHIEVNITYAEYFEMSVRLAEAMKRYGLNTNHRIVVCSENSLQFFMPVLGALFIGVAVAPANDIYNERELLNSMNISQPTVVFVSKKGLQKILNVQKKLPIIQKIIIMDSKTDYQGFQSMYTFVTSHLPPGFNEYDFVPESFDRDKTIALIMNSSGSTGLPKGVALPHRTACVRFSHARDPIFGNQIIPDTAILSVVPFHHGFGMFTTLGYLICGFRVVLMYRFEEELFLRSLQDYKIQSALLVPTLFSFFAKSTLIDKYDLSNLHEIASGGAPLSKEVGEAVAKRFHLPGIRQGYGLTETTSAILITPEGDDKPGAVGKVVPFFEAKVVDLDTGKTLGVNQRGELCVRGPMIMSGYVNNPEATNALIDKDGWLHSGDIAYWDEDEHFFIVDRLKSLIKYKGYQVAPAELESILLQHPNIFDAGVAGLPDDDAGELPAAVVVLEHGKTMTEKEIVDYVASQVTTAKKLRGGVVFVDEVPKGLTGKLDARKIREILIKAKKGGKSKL
row,SMILES,Potency
1,O=C(c1ccccc1-n1cccn1)N1CCN(Cc2ccccc2CO)CC1,inactive
2,COc1cc(=O)n2c(c1C(=O)Nc1cc(C)ccc1C)CCCC2,inactive
3,COc1ccccc1Nc1cnc2ccc(-c3ccc(OC)c(OC)c3)nn12,inactive
4,CC[C@H]1CN(C(=O)Nc2ccccc2)CC[C@H]1CC(=O)Nc1ccccc1,inactive
5,Cc1ccc(CN2CCc3nc(C)nc(-c4ccc(O)cc4)c3C2)cc1,inactive
6,CSc1ccc(CNC(=O)c2noc(-c3ccc(C)cc3)n2)cc1,inactive
7,CN(C)C[C@@H]1CN(C)C[C@H]1NC(=O)c1ccnnc1,inactive
8,CCCCNC(=O)C1CCN(C(=O)c2nnn3c2COC(c2ccc(C)cc2)C3)CC1 (configuration not stated),28.2 µM (active)
9,CC(=O)NC1(C)CN(Cc2ccc(-c3ccc4c(ccn4C)c3)s2)C1,0.316 µM (active)
10,COc1ccc(CN2CCc3oc(C)c(C(=O)NC(C)Cn4ccc(C)n4)c3C2)cc1 (configuration not stated),inactive
11,Cc1nccn1CC1(CNc2ccncn2)CC1,inactive
12,Cc1cc(NC(=O)c2ccc3c(c2)OCCN(CCC(F)(F)F)C3)ccc1F,inactive
13,Cc1ccc(-c2nc(C(=O)N(C)Cc3ccccc3)no2)cc1,10 µM (active)
14,COCCOCC(=O)N1CCCC(c2nc(-c3ccccc3)no2)CCNC(=O)CC1 (configuration not stated),inactive
15,CCN(CC)CC[C@H]1CN(C(=O)c2ccc(N(C)C)cc2)CC[C@H]1CC(=O)O,inactive
16,CCN1c2cc(C(=O)Nc3ccc(SC)cc3)ccc2C(=O)N2CCCCCC21 (configuration not stated),inactive
17,O=C([C@@H]1C[C@@H](O)[C@H](O)[C@@H]2NC(=S)N(c3ccc(OC(F)(F)F)cc3)[C@@H]21)N1CCCCC1,14.1 µM (active)
18,CN1C(=O)C(CC(=O)N2CCC(C#N)CC2)(Cc2ccccc2)c2ccccc21 (configuration not stated),inactive
19,O=C(C1CC1)N1CCCC(c2noc(COc3ccccc3F)n2)C1 (configuration not stated),35.5 µM (active)
20,CCC(C)NC(=O)Cc1csc2nc(C)c(-c3cc(C)n(-c4ccc(C(C)C)cc4)n3)c(=O)n12 (configuration not stated),inactive
21,COc1cccc(C(=O)N2CCC(C(NC(=O)c3ccccc3C)C(=O)NCC(C)C)CC2)c1 (configuration not stated),inactive

row,SMILES,Potency
1,CCOc1cccc(CNC(=O)c2ccc3c(c2)N(S(C)(=O)=O)CC3)c1,inactive
2,O=C(Nc1cccnc1)O[C@H]1COCCN(c2nc3ccccc3s2)C1,inactive
3,c1cc(-c2nc3ccncc3[nH]2)ccn1,inactive
4,CC(C)(C)c1ccc(N2C(=O)[C@@H]3C[C@@H](NC(=O)[C@@H](O)c4ccccc4)CCN3C2=O)cc1,35.5 µM (active)
5,O=C(Nc1ccc(F)cc1)[C@@H]1C[C@@H](c2ccc(F)cc2)N([S+](=O)([O-])c2ccccc2)C1,inactive
6,CN1N=C(C(=O)N2CCC(CCC(=O)Nc3ccc4c(c3)OCCO4)CC2)CCC1=O,inactive
7,COc1ccc(-c2cn3c(n2)CO[C@@H](CNCc2ccc(F)c(F)c2)C3)cc1,35.5 µM (active)
8,c1c[nH]c(CNC[C@H]2Cn3ccnc3CO2)n1,inactive
9,Cc1ccc(S(=O)(=O)Nc2ccc(C)n(CC(=O)NCc3cccc(F)c3)c2=O)cc1,inactive
10,CCCS(=O)(=O)N1CCCC(Cn2c(C)nc3cccnc32)C1 (configuration not stated),inactive
11,O=C(CC1CCCC1)N1CCOc2ccc(CN3CCc4ccccc4C3)cc2C1,inactive
12,CCN1CCN(c2ccc(C(=O)NCCCn3ccnc3C(C)C)cn2)CC1,inactive
13,COCCc1noc(CC2CCOC3(CCN(C(=O)Nc4ccc5c(c4)OCCO5)CC3)C2)n1 (configuration not stated),35.5 µM (active)
14,COCCn1c(CO)nnc1C1CC(NC(=O)c2sc(C)nc2C)C1 (configuration not stated),inactive
15,O=C(NCCC1CCN(C(=O)Nc2cc(F)ccc2F)CC1)c1cc(F)ccc1F,inactive
16,CC(C)(C)c1ccnc(N[C@H]2CO[C@H]3[C@@H]2OC[C@@H]3NC(=O)CC2(CC(=O)O)CCCC2)n1,inactive
17,CC(C)Oc1cccc(-c2nc(C(=O)NCc3ccc(F)cc3)cs2)c1,inactive
18,COc1ccc(C)cc1NC(=O)Nc1cccc(-c2ccc(N3CCCCC3)nn2)c1,0.282 µM (active)
19,CN(C)C(C(=O)N1CCC(OCc2cccnc2)CC1)c1cccc(F)c1 (configuration not stated),inactive
20,O=C(NCC1CC1)c1nc2c(o1)CCN(Cc1cccc(F)c1F)CC2,inactive
21,CSCc1ccc(C(=O)N[C@H]2[C@@H]3CCO[C@@H]3[C@@H]2C2CCCC2)o1,inactive

row,SMILES,Potency
1,OCc1cccc(-c2cc3c(cn2)CN(Cc2ccccc2)CCN3)c1,14.1 µM (active)
2,O=C(Nc1ccc([C@@H](O)[C@H]2COCC(=O)N2Cc2ccccc2F)cc1)C1CCCCC1,inactive
3,Cc1ccc(S(=O)(=O)N2CCC(CCC(=O)NCc3ccccc3)CC2)cc1,inactive
4,O=C(NCc1ccccc1C(F)(F)F)c1cc2n(n1)CC(c1ccc3c(c1)OCO3)OC2 (configuration not stated),inactive
5,CC(C)Cn1cncc1CNC(=O)c1ccc2nc(-c3ccc(F)cc3)cn2c1,35.5 µM (active)
6,COc1ccc(CCNC(=O)c2noc(-c3ccc(C)cc3)n2)cc1OC,inactive
7,COc1ccc(F)cc1CN1CCCC(CO)(CC2CC2)C1 (configuration not stated),inactive
8,CN(c1ccccc1)c1cc(=O)c2ccnc(-c3ccc(CO)cc3)c2o1,inactive
9,c1cc(N2CCOCC2)ccc1-c1cc(-c2cn[nH]c2)c2cncn2c1,22.4 µM (active)
10,c1ccc(CNC[C@H]2Cn3cc(-c4ccccc4)nc3CO2)cc1,63.1 µM (active)
11,COc1ccc(C(=O)NCC(=O)N2CCCCCCNC(=O)CC2c2ccccc2)cn1 (configuration not stated),inactive
12,CCC1=C(C(=O)OC)C(c2ccc(C)cc2C)N2C(CC(=O)N3CCOCC3)=CSC2=N1 (configuration not stated),inactive
13,COc1ccc(C(=O)N2CCC3(CC2)CC(OC)CCO3)cc1OC (configuration not stated),inactive
14,Cc1nn(-c2ccc(C(C)C)cc2)c(C)c1[C@@H]1C=C[C@@H](NC(=O)CC2(CC(=O)O)CCCC2)C1,35.5 µM (active)
15,COc1cc(Cl)ccc1C(=O)N1CCC[C@H]1c1nc(-c2ccccc2)no1,inactive
16,COCc1nc(-c2ccc(NC(=O)Cn3nc4c(cc3=O)CCCC4)cc2)n[nH]1,inactive
17,O=C(NCC1CN(Cc2ccccc2)CC12CN(c1ccccc1)C2)Nc1ccccc1 (configuration not stated),inactive
18,CCn1cnnc1CC1CCN(C(=O)C2CCN(Cc3nc(-c4cccc(C)c4)oc3C)CC2)CC1,inactive
19,O=C(NC1CC1)c1ccc2c(c1)C1(CCN(CC3CC3)C1)CN2Cc1ccccc1 (configuration not stated),inactive
20,CC1=C[C@@H](CN2CCOCC2)[C@H](C(C)C)C[C@H]1Cc1nnc(-c2ccc([N+](=O)[O-])cc2)o1,inactive
